# Shown are actives, neighbours in structure and some others; about 0.43% of the full set was active somewhere.
# GAA glycogen: inhibitors or activators of human alpha-glucosidase glycogen cleavage; hit rate 0.38% among 300,000; recombinant GAA, glycogen substrate, Amplex Red glucose oxidase fluorescence; Potency, µM (top dose mostly 76.4 µM), for the others: top-dose activity change, negative = inhibition, actives largely listed as inhibitors; AID 2100;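 further: potency means the concentration at half of the fitted maximal effect; 0% = full enzyme reaction and -100% = no-enzyme basal signal; the screen sought inhibitors and activators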
#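 Natural-substrate format: glycogen cleavage by 4 nM human enzyme, glucose read by Amplex Red coupling (Ex 573, Em 610 nm). Normalized to enzyme and no-enzyme controls.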
# GLA inh pH 4.5: inhibitors of human alpha-galactosidase A at pH 4.5 | activity change, negative = inhibition, % at 105 µM | 230,000 tested, under 10 active | purified enzyme, 4-MU-alpha-Gal fluorescence, pH 4.5;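 further: 0% = full activity with enzyme and -100% = basal without enzyme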
# aGlu spleen mod: lysosomal alpha-glucosidase (human) modulation | Potency, µM (highest dose often 79.9 µM), for the others: at the top dose activity change, negative = inhibition, hits mostly inhibitors | P10253 | human spleen homogenate, 4-MU-alpha-glucoside fluorescence | AID 2112 | hit rate 0.006% among 240,000;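 further: potency means the concentration at half of the fitted maximal effect; 0% = enzyme with vehicle and -100% = no enzyme basal signal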
#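 Human spleen homogenate (1 ug) with 4-methylumbelliferyl-alpha-D-glucopyranoside (1 mM final) in 50 mM citrate/phosphate pH 5.0, 0.01% Tween-20; 40 min at 37 C. Stopped at pH 10; 4-MU fluorescence Ex 365/Em 440 nm; AC50 by Hill fit.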
# aGal spleen mod: inhibits or activates alpha-galactosidase in human spleen homogenate | human spleen homogenate, 4MU-alpha-Gal fluorescence, 40 min | Potency, µM (series often up to 80 µM), for the others: top-dose activity change, negative = inhibition, most hits filed as inhibitors | hit rate 0.008% among 240,000 | AID 2107;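 further: potency means the concentration at half of the fitted maximal effect; 0% = enzyme with vehicle and -100% = no enzyme basal signal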
# Target sequence (P06280 32-429 limits assumed): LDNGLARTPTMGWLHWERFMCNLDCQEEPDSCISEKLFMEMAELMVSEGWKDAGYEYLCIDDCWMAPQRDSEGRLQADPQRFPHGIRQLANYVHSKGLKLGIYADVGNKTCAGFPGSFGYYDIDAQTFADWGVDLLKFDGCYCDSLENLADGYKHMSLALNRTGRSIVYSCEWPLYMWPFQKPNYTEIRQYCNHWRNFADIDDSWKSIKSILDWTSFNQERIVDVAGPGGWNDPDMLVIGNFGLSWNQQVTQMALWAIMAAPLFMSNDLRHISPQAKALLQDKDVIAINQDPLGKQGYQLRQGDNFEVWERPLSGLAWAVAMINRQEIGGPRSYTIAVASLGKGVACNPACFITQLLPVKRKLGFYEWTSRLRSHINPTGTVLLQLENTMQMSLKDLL
#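 Human spleen homogenate (1 ug) as enzyme source, 4-methylumbelliferyl-alpha-D-galactopyranoside 1 mM final, citrate/phosphate pH 5.0 with 0.01% Tween-20. Compounds 40 min at 37C, NaOH/glycine stop; fluorescence Ex 365/Em 440, Hill-fit AC50.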
# GAA inhib: inhibitors of human lysosomal alpha-glucosidase; P10253; purified human GAA, 4-MU-alpha-glucoside fluorescence; Potency, µM (doses to about 76.9 µM), for inactives: top-dose activity change, negative = inhibition, usual class: inhibitors; hit rate 0.005% among 200,000; AID 1466;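 further: potency means the concentration at half of the fitted maximal effect; plate controls were uninhibited enzyme wells for no effect and no-enzyme background for full effect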
#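 AC50 values come from Hill fits of compound titrations (up to 77 uM) against 4 nM human enzyme. Substrate 4-methylumbelliferyl-alpha-D-pyranoside at 400 uM, pH 5.0 citrate buffer, 20 min room temperature; fluorescence Ex 365/Em 440 after alkaline stop.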
# N370S GC mod: inhibitors or activators of N370S glucocerebrosidase for Gaucher disease; P04062; N370S GC spleen homogenate, 4MU-glucoside fluorescence; Potency, µM (doses to about 59.4 µM), for the others: at the highest dose activity change, negative = inhibition, usual class: inhibitors; hit rate 0.092% among 330,000;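 further: potency means the concentration at half of the fitted maximal effect; 0% = full enzyme activity and -100% = no enzyme basal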
# Starred values were filed as active, the others as inactive; u = inconclusive; x = no result shown; ! = not active in a repeat; [ ] = another dose, or the depositor's remark. The call rests on the fitted dose curve; in most records, active means well fitted curve in the direction sought with a large enough effect; inconclusive means small, poorly fitted or top-dose-only effect, or another doubt; inactive means no such curve, though single readings can be large; an effect the other way counts as inactive or inconclusive.
SMILES,GAA glycogen,GLA inh pH 4.5,aGlu spleen mod,aGal spleen mod,GAA inhib,N370S GC mod
CCc1cc2c(Nc3ccccc3O)nc(C)nc2s1,-18.2%[15.3 µM],x,x,x,x,-3.9%
O=C(O)CC[C@@H](C(=O)O)N1C(=O)c2ccccc2C1=O,-0.7%,-1.2,-11.6%,7.94µM*!,x,10.0%
C=CCn1c(SCC(=O)c2ccc(O)c(O)c2)nnc1-c1ccccc1OC,17.6µM*,-8.8,-0.5%,-8.4%,-3.0%,-7.0%
Cc1ccc(NNC(=O)c2cc(C(C)(C)C)nn2Cc2ccccc2)cc1,11.2µM*,-5.7,3.1%,2.1%,-5.9%[15.4 µM],7.9%
O=C(NNC(=O)c1sccc1-n1cccc1)Nc1ccccc1,12.6µM*,-15.3,5.0%,1.0%,1.2%,2.9%
CC(/C=C/C(=O)NO)=C\[C@@H](C)C(=O)c1ccc(N(C)C)cc1,x,-13.4,-6.9%,-7.5%,x,17.8µM*!
COc1cccc(NC(=O)NC2(C(F)(F)F)Oc3ccccc3O2)c1,8.91µM*,-7.5,-0.3%,5.4%,-1.8%,-2.2%
O=c1ccc2cc3ccoc3cc2o1,-5.8%[76.3 µM],-2.6,13.7%,-9.7%,x,3.5%
Oc1ccc2[nH]ccc2c1,14.1µM*,-4.7,-15.4%,19.9%,-2.1%,-1.5%
CCOc1ccc(N(CC(=O)NC2CCCC2)S(=O)(=O)c2c(C)[nH]c(=O)[nH]c2=O)cc1,-1.4%,5.3,-11.4%,-18.1%,-2.4%,7.94µM*
Cc1cc(=O)n2c3c(sc2n1)C(=O)N(Cc1ccccc1)C3=O,-5.9%,-2.5,-7.0%,-1.3%,-2.2%,-4.5%
CN(C)CCCCCNCCCNC(=O)/C=N\O,11.7%,0.8,-16.0%,-12.7%,-10.1%,-1.1%
FC(F)(F)c1cccc(Oc2ccc3c(C(F)(F)F)cc(C(F)(F)F)nc3n2)c1,-1.5%,-13.2,-20.8%,7.4%,-4.0%,4.9%
CCN(CC)c1cc(Oc2ccccc2)ncn1,5.6%,-6.9,-1.4%,-3.0%,-8.1%,3.6%
O=C(O)c1ccc(N/N=C/c2ccc(F)c(F)c2)cc1,u,-18.4,-9.5%,8.3%,11.8%,3.8%
NC(=Nc1ccccc1)NC(=O)c1nc(Cl)c(N)nc1N,x,-2.4,-2.3%,0.3%,x,1.5%
CC(C)c1ccc(CNc2ccc(N3CCOCC3)cc2)cc1,28µM*,-19.6,-14.6%,-12.6%,-5.9%,-11.1%
COc1cc(/C=N/Nc2ccccn2)ccc1O,25.1µM*,-4.8,-3.8%,0.4%,x,-13.8%
CCOc1cc2c3c(c1)C1(OCCO1)C(=O)N3C(C)(C)CC2C (configuration not stated),-4.0%,-14.5,-0.2%,2.7%,-5.9%,4.6%
Nc1cc(-c2ccccc2)ccc1O,10µM*,1.1,-1.8%,1.1%,-5.6%,-7.2%
CC(CCc1ccccc1)NC(=O)CN1CCN(Cc2ccccc2)C1=O (configuration not stated),12.4%,-5.7,-3.4%,-7.9%,5.1%,6.4%
Clc1ccccc1-c1nccc(NCc2ccccc2)n1,x,x,2.9%,-0.1%,x,3.55µM*
O=C(CN1C(=O)CCC1=O)NNc1ccc2ccccc2c1,11.2µM*,6.1,4.9%,-8.6%,6.4%,-16.0%
CCc1cccc(C)c1Nc1c(-c2cccs2)nc2nc(C)cc(C)n12,-27.8%[76.3 µM],x,x,x,x,x
O=C(CC(c1ccccc1)c1cc(Br)ccc1O)NCCCN1CCOCC1 (configuration not stated),-5.9%[76.3 µM],x,x,x,x,-1.8%
C/C(O)=C\c1nc2ccccc2oc1=O,10µM*,-1.6,-1.0%,-5.4%,-5.3%,-10.2%
CCS(=O)(=O)CCSc1nc2ccccc2o1,2.5%,-10.6,-5.9%,-3.5%,-4.2%,7.9%
COc1ccc(CCNC(=O)/C=C/c2ccc(OC)c(S(=O)(=O)N3CCOCC3)c2)cc1,0.7%,-4.2,0.0%,9.9%,x,2.1%

# Bioassay records (PubChem BioAssay)
